This is part of a sample that, as a whole, favours compounds with a hit. Of some 83,000 tested, about 20% had one in any assay.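 A percent growth of 40 corresponds to 60% growth inhibition; 0 means no net growth; -100 means all cells died. Active threshold: below 10.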 Values without a mark were called inactive. Active and inactive are the calls of the source.
Experiments:
Assay in all cases: NCI-60 one-dose screen, 48 h (100 = growth as untreated, 0 = no growth, -100 = all killed)
NCI-H23 lung = conditions: 10 µM unless noted
NCI-H226 lung = conditions: 10 µM unless noted
NCI-H322M lung = conditions: 10 µM unless noted
HOP-62 NSCLC = conditions: 10 µM unless noted
NCI-H460 lung = conditions: 10 µM unless noted
HOP-92 NSCLC = conditions: 10 µM
NCI-H522 lung = conditions: 10 µM unless noted
A549/ATCC NSCLC = conditions: 10 µM unless noted
786-0 renal = conditions: 10 µM unless noted
COLO 205 colon = conditions: 10 µM unless noted
DU-145 prostate = conditions: 10 µM unless noted
K-562 leukemia = conditions: 10 µM unless noted
MALME-3M melanoma = conditions: 10 µM unless noted
MDA-MB-231 breast = conditions: 10 µM unless noted
RXF 393 renal = conditions: 10 µM unless noted
SF-268 CNS = conditions: 10 µM unless noted
SF-295 CNS = conditions: 10 µM unless noted
SF-539 CNS = conditions: 10 µM unless noted
UACC-257 melanoma = conditions: 10 µM unless noted

| SMILES | growth (NCI-H23 lung) | growth (NCI-H226 lung) | growth (NCI-H322M lung) | growth (HOP-62 NSCLC) | growth (NCI-H460 lung) | growth (HOP-92 NSCLC) | growth (NCI-H522 lung) | growth (A549/ATCC NSCLC) | growth (786-0 renal) | growth (COLO 205 colon) | growth (DU-145 prostate) | growth (K-562 leukemia) | growth (MALME-3M melanoma) | growth (MDA-MB-231 breast) | growth (RXF 393 renal) | growth (SF-268 CNS) | growth (SF-295 CNS) | growth (SF-539 CNS) | growth (UACC-257 melanoma) |
| --- | --- | --- | --- | --- | --- | --- | --- | --- | --- | --- | --- | --- | --- | --- | --- | --- | --- | --- | --- |
| C#Cc1nc(C(C)=O)cs1 | 102% | 99.7% | 106% | 103% | 106% | 111% | 92.1% | 108% | 98.6% | 115% | 109% | 90.6% | 105% | 103% | 95.6% | 105% | 106% | 99.1% | 107% |
| COc1ccccc1N1CCN(C2=CC(=O)C(C)=C(C)C2=O)CC1 | 99.5% | 96.9% | 112% | 103% | 102% | 117% | 88.1% | 102% | 108% | 112% | 105% | 96.9% | 104% | 102% | 97.7% | 101% | 103% | 100% | 96.4% |
| NS(=O)(=O)c1ccc(Nc2nc(Nc3ccccc3)nc3nnc(SCC(=O)NC4CCCCC4)n23)cc1 | 109% | 100% | 104% | 103% | 106% | 105% | 92.1% | 108% | 103% | 110% | 106% | 94.1% | 101% | 95% | 126% | 106% | 105% | 96.1% | 104% |
| Cc1ccc(NC(=O)c2ccc(CN3CCN(C)CC3)cc2)cc1Oc1ccc(-c2[nH]nc3ncnc(N)c23)cc1 | 99.6% | 98.5% | 97.3% | 104% | 110% | 98.3% | 89.9% | 98.8% | 63.7% | 28.1% | 106% | 9% (active) | 68.8% | 95.9% | 78.3% | 89% | 103% | 85.9% | 98.5% |
| COc1cc(-c2nc(-c3ccccc3)[nH]c2-c2ccnc(NCCCNS(=O)(=O)c3cccc(F)c3)n2)ccc1Cl | 53.4% | 42.1% | 87.1% | 54% | 28.7% | 65.1% | 32.6% | 38% | 54.9% | 9.39% (active) | 54.3% | 23.4% | 64.3% | 64.8% | 36.1% | 59.4% | 25% | 69.5% | 58.7% |
| COc1c(N2CC3CCCNC3C2)c(F)cc2c(=O)c(C(=O)N/N=C/c3ccc(F)cc3)cn(C3CC3)c12 (centres undefined) | 87.9% | 109% | 93.3% | 98.9% | 97.6% | 50.2% | 94.1% | 91.5% | 69.2% | 96.3% | 102% | 18.9% | 86.3% | 82.3% | – | 82.9% | 97.7% | 87.7% | 79.5% |
| N=c1c2cc(-c3ccccc3)oc2ncn1/N=C/c1ccc(Br)cc1 | 102% | 71.3% | 78.1% | 73.7% | 15.8% | 105% | 91.8% | 44.2% | 59.2% | 98.9% | 50.9% | 80% | 16.3% | 93.4% | 86.6% | 68.9% | 84.2% | 74.2% | 89.8% |
| C=C1CC[C@@H]2[C@](C)(CO)[C@H](O)CC[C@@]2(C)[C@@H]1C/C(O)=C1\CCOC1=O | 104% | 108% | 103% | 102% | 103% | 101% | 82.5% | 96% | 111% | 130% | 102% | 73.1% | 105% | 110% | 123% | 98.8% | 103% | 108% | 93.1% |
| Cc1ccc(-c2cc3nc(C(Cl)Cl)nc(-c4cccs4)n3n2)cc1 | 83.9% | 87.3% | 38.6% | 54.1% | 3.91% (active) | 80% | 97.9% | 67.9% | 100% | 43.7% | 3.22% (active) | 93.2% | 71.7% | 41.6% | 40.5% | 82.2% | 32.8% | 68.5% | 106% |
| CN1CCN(c2ccc(/C=N/Nc3nc4ccccc4c(=O)n3-c3ccccc3)cc2)CC1 | 103% | 101% | 103% | 96.2% | 109% | 102% | 93% | 103% | 91.6% | 103% | 109% | 103% | 102% | 105% | – | 90.7% | 101% | 101% | 114% |
| Fc1ccc(-c2cc3nc(C(Cl)Cl)nc(-c4ccco4)n3n2)cc1 | 37.3% | 93.2% | -22.3% (active) | -18.8% (active) | -17.3% (active) | -15.1% (active) | 89.9% | -20.1% (active) | 33.2% | -45.4% (active) | -48.2% (active) | 33.4% | 93.3% | -26.2% (active) | -65.6% (active) | 3.07% (active) | -9.65% (active) | -43.4% (active) | 30.8% |
| Cn1ccnc1C(=O)/C=C/C=C/c1ccc(C(=O)Nc2ccc(F)cc2)cc1 | 18.2% | 54.7% | 61.1% | 44.7% | 34.2% | 82.9% | 4.66% (active) | 56.7% | 22.8% | 32.8% | 18.8% | 12.6% | 19.9% | 12.3% | -25.1% (active) | 22% | 59% | -25.4% (active) | 46.8% |
| N=c1c2cc(-c3ccccc3)oc2ncn1/N=C/c1ccc(Cl)cc1 | 97.8% | 71% | 90.9% | 82.6% | 6.07% (active) | 105% | 91.6% | 41.7% | 85.5% | 89.2% | 38.8% | 78.7% | 38.5% | 96.3% | – | 76.3% | 93.1% | 82.7% | 95.1% |
| COc1ccc(NC(=O)CSc2nnc(-c3ccc4nc(-c5ccccc5)[nH]c4c3)o2)cc1 | 96.3% | 96.2% | 98% | 101% | 99.8% | 99.4% | 94.2% | 101% | 96.3% | 108% | 104% | 84.2% | 99.2% | 97.1% | – | 101% | 102% | 96.2% | 106% |
| NC(N)=Nc1ccc(Oc2cccc(NC(N)=Nc3ccc(Cl)c(C(F)(F)F)c3)c2)cn1 | 39.4% | 71.9% | 37.9% | 52.1% | 19.9% | -1.32% (active) | 9.96% (active) | 42.6% | 70.3% | 22.7% | 63.7% | 19.7% | 57.9% | 43.8% | – | 19.6% | 40.7% | 36.6% | 61.2% |
| O=C(CSc1nnc(-c2ccc(Cl)cc2)n1-c1ccccc1)Nc1ccc(Br)cc1 | 35.9% | -27.7% (active) | 0.91% (active) | -11.9% (active) | 5.77% (active) | -37.7% (active) | 12.1% | 4.69% (active) | -83% (active) | 51.9% | 41.2% | 40.5% | -3.16% (active) | -29.8% (active) | -31.6% (active) | 42.2% | -34.3% (active) | -66.7% (active) | 50.3% |
